According to PubChem BioAssay (NCATS):
Records with an inconclusive call do not appear. Where a call stands in place of a potency, no number is given. The source made the active and inactive calls. Unless noted, calls follow the shape of the dose curve; as a rule, active = well fitted curve in the direction sought with a large enough effect; inconclusive = small, poorly fitted or top-dose-only effect, or another doubt; inactive = no such curve, though single readings can be large; an effect the other way counts as inactive or inconclusive.

Assays:
[1] = HEK-293 Cancer Cell Toxicity qHTS against the NCATS CANVASS Library (AID 1347355); also: nearly all actives have a fitted effect of over 65% in size; also: potency is read from the fitted curve at half-maximal effect
Outline: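 1000 cells/well, 4 h pre-incubation 37 °C/5% CO2; 11-pnt titration; 72 h; CellTiter-Glo 15 min RT, luminescence.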

[2] = HPAF-II 24hr Apoptosis Induction qHTS against the NCATS CANVASS Library (AID 1347356)
Outline: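 500 HPAF-II cells/well; compounds in 11-pnt qHTS; 24 h, 37 C/5% CO2; Caspase-Glo 3/7 added, 15 min RT dark; luminescence read. Doxorubicin control.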

[3] = HEK293 18hr Apoptosis Induction qHTS against the NCATS CANVASS Library (AID 1347357)
Outline: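 Caspase-Glo 3/7 luminescence (15 min, room temperature) measured apoptosis after an 18-hour, 37 degrees C exposure of HEK293 cells (500 cells/well) to compounds in 11 points.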

[4] = HPAF-II 12hr Apoptosis Induction qHTS against the NCATS CANVASS Library (AID 1347358)
Outline: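 Caspase-Glo 3/7 luminescence (DEVD substrate) reports caspase activity in HPAF-II cells after 12 h compound treatment at 37 degrees C. Compounds were tested in an 11-point series. Doxorubicin served as control.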

[5] = HEK293 12hr Apoptosis Induction qHTS against the NCATS CANVASS Library (AID 1347361)
Outline: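 HEK293 cells (500/well, DMEM + 10% FBS) were exposed to natural products across an 11-point series for 12 hours at 37 degrees C. Caspase-3/7 activity was then measured with DEVD luciferase luminescence after 15 min at room temperature.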

[6] = target: Luciferin 4-monooxygenase (Photinus pyralis) (UniProt P08659); assay: Firefly luciferase counterscreen qHTS: Assay Interference Panel against the NCATS CANVASS Library (AID 1347363); also: series mostly up to about 57 µM
Outline: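 Purified P. pyralis luciferase (0.04 ug/mL, 4x reagent) added to Tris-acetate buffer with 0.013 mM D-luciferin, 0.013 mM ATP and 13.3 mM Mg-acetate; compounds preincubated 15 min, then luminescence read after 5 min, RT.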

[7] = KB-8-5-11 Cancer Cell Toxicity qHTS against the NCATS CANVASS Library (AID 1347364); also: nearly all actives have a fitted effect of over 75% in size; also: potency is read from the fitted curve at half-maximal effect
Outline: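 CellTiter-Glo luminescence after 72 h exposure; 500 KB-8-5-11 cells/well, DMEM/10% FBS, 37C, 5% CO2; compounds in 11-pt qHTS. Follow-up confirmation included medium with 1uM tariquidar.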

[8] = KB-3-1 Cancer Cell Toxicity qHTS against the NCATS CANVASS Library (AID 1347366); also: nearly all actives have a fitted effect of over 75% in size; also: potency is read from the fitted curve at half-maximal effect
Outline: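 CellTiter-Glo luminescence measured viability after 72 h at 37C. KB-3-1 cells were seeded at 500 per well in DMEM/10% FBS.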

[9] = qHTS for ATAD5 Agonist screened against the NCATS CANVASS Library (AID 1347367);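 also: luciferase reporter driven by ATAD5 which rises upon DNA damage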
Outline: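 Genotoxicity via ATAD5-luciferase luminescence after 16 h compound exposure (11-point series) at 37C in HEK293T-ATAD5 cells. CellTiter-Fluor viability read precedes the luminescence read; MMS serves as positive control.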

[10] = J3T Cancer Cell Toxicity qHTS against the NCATS CANVASS Library (AID 1347371); also: potency is read from the fitted curve at half-maximal effect
Outline: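 Dog glioma J3T, 500 cells/well; cpd 11-pt qHTS; 72 hr, 37C/5% CO2; CellTiterGlo ATP luminescence readout.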

[11] = target: Nuclear receptor subfamily 1 group I member 3 (Homo sapiens) (UniProt Q14994); assay: qHTS for Constitutive Androstane Receptor (CAR) Agonist screened against the NCATS CANVASS Library (AID 1347373);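 also: every well also contained 1.5 µM PK11195 alongside the test compound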
Outline: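 Luciferase read-out (ONE-Glo, 30 min RT) of CYP2B6-2.2kb promoter activity in double-stable HepG2-hCAR cells after 24hr compound exposure with 1.5uM PK11195 present; viability measured first by CellTiter-Fluor.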

[12] = 10-beta competent E. coli microbial cell viability qHTS against the NCATS CANVASS Library (AID 1347376); also: series mostly up to about 46 µM
Outline: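 Luminescence from BacTiter-Glo ATP detection served as the viability read-out; bacteria (0.2 OD) had been incubated overnight at 37C with pin-transferred compounds at 11 concentrations.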

[13] = DH5-alpha competent E. coli microbial cell viability qHTS against the NCATS CANVASS Library (AID 1347377); details: outcome: dose series up to 46.1 µM unless noted
Outline: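 Luminescent ATP read-out (BacTiter-Glo, 20 min RT) after overnight 37C culture of DH5-alpha E. coli with compounds; daunomycin control at 0.2 nM–9.2 uM final.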

[14] = qHTS for H2AX Agonists against the NCATS CANVASS Library (AID 1347378); also: potency is read from the fitted curve at half-maximal effect
Outline: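 Phospho-H2AX (S139) in CHO-K1 lysates measured by HTRF, reported as 665/615 nm emission ratio after 24 hr antibody incubation at room temperature. Cells were first treated with a compound series for 3 hr at 37C (0.76% DMSO final).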

[15] = Inflammasome Signaling qHTS Counterscreen: IL-1-beta AlphaLISA counterscreen against the NCATS CANVASS Library (AID 1347381);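 also: cell-free check with purified IL-1β in medium and no THP-1 cells; series mostly up to about 57 µM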
Outline: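 Here, no cellular stimulation occurs; compounds in an 11-point series meet 4 pg purified IL-1-beta directly. Bead-based AlphaLISA detection follows (1 h acceptor/antibody, then 30 min donor, dark, room temperature), with excitation at 680 nm.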

[16] = Cytotoxicity qHTS for assessment of Hepg2 cells membrane integrity screened against the NCATS CANVASS Library (AID 1347387)
Outline: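 LDH release read by fluorescence (560 nm ex/590 nm em) after CytoTox-ONE addition and 10 min RT; signal tracks lysed cells. HepG2, 2000 cells/well, plated overnight; compound 5 hr, 37C, 5% CO2, final 0.59 nM - 46 uM, 11 points.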

[17] = qHTS for activators of dead-cell proteases activity screened against the NCATS CANVASS Library (AID 1347392);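 also: luminescence from protease leaking out of membrane-damaged cells cleaving impermeant substrate; rising signal means more cytotoxicity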
Outline: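 HepG2, 2000 cells/well, 18 h attach; cpd 11-pt, 5 h 37C 5% CO2; CytoTox-Glo (AAF-aminoluciferin) 15 min RT; luminescence read.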

[18] = Redox Reaction Profiling qHTS: Assay Interference Panel against the NCATS CANVASS Library (AID 1347401); also: potency is read from the fitted curve at half-maximal effect
Outline: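 Fluorescence read-out (525 nm excitation, 598 nm emission) at time zero and after 15 min in the dark tracked resorufin formation. Mix: 5 uM resazurin, 200 uM DTT, HEPES pH 7.3 buffer with NaCl.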

[19] = qHTS for inhibitors of Rabies Virus screened against the NCATS CANVASS Library (AID 1347402; calls by dose curve; also: series mostly up to about 46 µM)

Chain of Nuclear receptor subfamily 1 group I member 3 (Homo sapiens) (Q14994 whole entry, looked up): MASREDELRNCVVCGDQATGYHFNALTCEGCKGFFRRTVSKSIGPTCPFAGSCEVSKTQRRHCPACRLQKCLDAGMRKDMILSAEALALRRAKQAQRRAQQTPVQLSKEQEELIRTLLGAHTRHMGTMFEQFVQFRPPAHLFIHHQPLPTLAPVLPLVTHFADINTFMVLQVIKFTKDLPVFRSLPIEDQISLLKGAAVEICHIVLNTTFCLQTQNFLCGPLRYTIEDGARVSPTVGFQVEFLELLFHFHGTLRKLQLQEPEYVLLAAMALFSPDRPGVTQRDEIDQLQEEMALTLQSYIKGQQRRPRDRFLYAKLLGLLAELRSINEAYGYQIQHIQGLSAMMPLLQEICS
Chain of Luciferin 4-monooxygenase (Photinus pyralis) (P08659 whole entry, looked up): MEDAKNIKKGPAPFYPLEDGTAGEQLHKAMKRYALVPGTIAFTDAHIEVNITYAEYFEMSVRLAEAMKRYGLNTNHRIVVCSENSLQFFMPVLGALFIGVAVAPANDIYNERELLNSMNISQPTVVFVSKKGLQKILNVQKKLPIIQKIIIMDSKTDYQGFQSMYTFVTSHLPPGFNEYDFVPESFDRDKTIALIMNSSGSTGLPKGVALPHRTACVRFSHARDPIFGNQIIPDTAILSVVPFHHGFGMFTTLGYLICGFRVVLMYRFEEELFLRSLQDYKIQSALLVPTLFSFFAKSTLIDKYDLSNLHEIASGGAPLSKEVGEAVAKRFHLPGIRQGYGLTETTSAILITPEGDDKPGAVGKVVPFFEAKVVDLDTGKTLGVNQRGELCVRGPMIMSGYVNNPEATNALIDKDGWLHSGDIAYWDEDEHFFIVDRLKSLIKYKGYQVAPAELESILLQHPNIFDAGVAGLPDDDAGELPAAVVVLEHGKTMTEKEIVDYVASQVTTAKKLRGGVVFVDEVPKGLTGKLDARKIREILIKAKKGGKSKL

SMILES	Potency [1]	outcome [2]	outcome [3]	outcome [4]	outcome [5]	Potency [6]	Potency [7]	Potency [8]	Potency [9]	Potency [10]	Potency [11]	outcome [12]	outcome [13]	Potency [14]	outcome [15]	outcome [16]	outcome [17]	Potency [18]	outcome [19]
C[N+](C)(C)CCc1c[nH]c2ccccc12	inactive	inactive	inactive	inactive	inactive	inactive	inactive	inactive	inactive	inactive	inactive	inactive	inactive	inactive	inactive	inactive	inactive	inactive	inactive
CC[C@H]1CN2CCc3c([nH]c4cccc(OC)c34)[C@@H]2C[C@@H]1/C(=C\OC)C(=O)OC	23.5 µM (active)	inactive	inactive	inactive	inactive	inactive	inactive	inactive	inactive	inactive	inactive	inactive	inactive	inactive	inactive	inactive	inactive	inactive	
CCCC[C@@H]1CC[C@H]2CCCC(CCCO)N12 (some centres not stated)	inactive	inactive	inactive	inactive	inactive	inactive	inactive	inactive	inactive	inactive	inactive	inactive	inactive	inactive	inactive	inactive	inactive	inactive	inactive
CCCC[C@@H](C)/C=C1/CN2CCC[C@H]2[C@@](C)(O)[C@@H]1O	inactive	inactive	inactive	inactive	inactive	inactive	inactive	inactive	inactive	inactive	inactive	inactive	inactive	inactive	inactive	inactive	inactive	inactive	inactive
C/C=C(\C)C(=O)O[C@@H]1[C@@H](O)[C@@H]2O[C@H]3[C@H](O[C@@H](CCCCC)CCCCCCC(=O)CCC(=O)OC[C@@H](O2)[C@H]1OC(=O)/C=C/c1ccccc1)O[C@H](C)[C@H](OC(C)=O)[C@@H]3O	0.118 µM (active)	inactive	inactive	inactive	inactive	inactive	1.48 µM (active)	0.118 µM (active)	inactive	inactive	inactive	inactive	inactive	inactive	inactive	inactive	inactive	inactive	
C/C=C1/CN2CC[C@@]34c5ccccc5N(C)[C@@H]3[C@@H]2C[C@@H]1[C@H]4C(=O)OC	inactive	inactive	inactive	inactive	inactive	inactive	inactive	inactive	inactive	inactive	inactive	inactive	inactive	inactive	inactive	inactive	inactive	inactive	inactive
C=C(C)[C@H]1C(=O)c2c3c(cc4c5c(n1c24)[C@@]1(C)[C@@H](CC[C@H]2[C@](C)(/C=C/C=C(\C)C(=O)O)[C@@H](O)CC[C@@]21C)C5)C1=CC(C)(C)OC(C)(C)[C@H]1[C@@H]3O			inactive		inactive	inactive		16.6 µM (active)	inactive	inactive	inactive	inactive	inactive	13.7 µM (active)	inactive			19.2 µM (active)	
CN1C(=O)C2C(N=CN2C)N(C)C1=O (configuration not stated)																			inactive
C[C@]12CC(O)C3[C@@H](CC[C@@H]4C[C@@H](O)CC[C@]34CO)[C@@]1(O)CC[C@@H]2C1=CC(=O)OC1 (some centres not stated)	3.72 µM (active)	inactive	inactive	inactive	inactive	inactive	5.9 µM (active)	9.35 µM (active)	inactive	10.5 µM (active)	inactive	inactive	inactive	inactive	inactive	inactive	inactive	inactive	inactive
C[C@]12CC(O)C3[C@@H](CCC4C[C@@H](O)CC[C@@]43CO)[C@@]1(O)CC[C@@H]2C1=CC(=O)OC1 (some centres not stated)	13.2 µM (active)	inactive	inactive	inactive	inactive	inactive	18.7 µM (active)	26.4 µM (active)	inactive	14.8 µM (active)	inactive	inactive	inactive	inactive	inactive	inactive	inactive	inactive	
